Compound activity (PubChem BioAssay)
An excerpt weighted towards active compounds, which were near 12% of everything screened.
JMJD2A Tudor – inhibitors of human JMJD2A Tudor domain. AlphaScreen JMJD2A-Tudor / H3K4me3 peptide binding. Potency, µM (doses to about 114 µM), usual class: inhibitors. 390,000 compounds, 4.4% hits. AID 504339; note: nearly all actives have a fitted effect of over 50% in size
Target sequence (O75164 whole entry, looked up, the tested form may be a part): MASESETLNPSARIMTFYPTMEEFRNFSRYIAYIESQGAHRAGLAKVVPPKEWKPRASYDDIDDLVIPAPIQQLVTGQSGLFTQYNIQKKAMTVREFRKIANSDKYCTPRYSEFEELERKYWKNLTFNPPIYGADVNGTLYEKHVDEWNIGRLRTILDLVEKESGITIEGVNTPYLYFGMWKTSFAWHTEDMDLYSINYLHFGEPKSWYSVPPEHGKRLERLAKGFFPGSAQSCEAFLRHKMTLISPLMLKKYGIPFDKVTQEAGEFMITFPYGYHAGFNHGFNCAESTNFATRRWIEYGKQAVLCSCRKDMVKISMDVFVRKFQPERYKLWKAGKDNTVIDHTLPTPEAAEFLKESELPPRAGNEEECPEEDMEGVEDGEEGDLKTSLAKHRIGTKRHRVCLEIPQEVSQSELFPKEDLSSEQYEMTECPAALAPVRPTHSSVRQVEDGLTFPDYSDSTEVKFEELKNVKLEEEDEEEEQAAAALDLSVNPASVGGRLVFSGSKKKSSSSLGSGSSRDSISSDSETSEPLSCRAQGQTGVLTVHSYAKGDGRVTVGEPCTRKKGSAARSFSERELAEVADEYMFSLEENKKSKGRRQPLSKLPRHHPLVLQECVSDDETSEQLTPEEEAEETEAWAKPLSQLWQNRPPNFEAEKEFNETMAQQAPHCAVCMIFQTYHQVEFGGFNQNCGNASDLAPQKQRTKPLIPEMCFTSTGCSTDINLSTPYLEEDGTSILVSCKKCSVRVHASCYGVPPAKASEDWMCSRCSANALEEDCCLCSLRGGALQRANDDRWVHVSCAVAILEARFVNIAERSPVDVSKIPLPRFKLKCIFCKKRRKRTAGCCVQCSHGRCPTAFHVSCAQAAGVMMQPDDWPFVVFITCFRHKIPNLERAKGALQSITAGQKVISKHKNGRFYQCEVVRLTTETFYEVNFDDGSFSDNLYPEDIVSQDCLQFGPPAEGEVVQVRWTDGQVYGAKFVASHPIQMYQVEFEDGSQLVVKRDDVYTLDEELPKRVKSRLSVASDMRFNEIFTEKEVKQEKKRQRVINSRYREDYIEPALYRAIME
HP1b chromo inh – inhibitors of HP1-beta chromodomain binding to methylated histone tails. P83916. AlphaScreen HP1-beta / biotin-H3K9me3 peptide binding. Potency, µM (series often up to 114 µM), actives largely listed as inhibitors. 390,000 compounds, 0.56% hits. AID 540317; note: nearly all actives have a fitted effect of over 70% in size
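HP1-beta protein (50 nM final) preincubated 30 min at room temperature with biotinylated H3(1-18)K9me3 peptide (50 nM) in PBS pH 7.4, 0.01% Tween-20, then compound added for 30 min. AlphaScreen streptavidin donor/nickel chelate acceptor beads (10 ug/mL final), 30 min dark, luminescence read.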
PLK1 PBD inh – inhibitors of human PLK1 polo-box domain binding | P53350 | Plk1 PBD binding of FITC phosphopeptide, fluorescence polarization | Potency, µM, most hits filed as inhibitors | 360,000 compounds, 2.8% hits | AID 720504; note: series mostly up to about 57 µM; nearly all actives have a fitted effect of over 65% in size
BAZ2B inh – inhibitors of human BAZ2B bromodomain; Q9UIF8; AlphaScreen BAZ2B-H3K14Ac peptide displacement; Potency, µM (series often up to 114 µM), usual class: inhibitors; 360,000 compounds, 4.4% hits; AID 504333; note: nearly all actives have a fitted effect of over 60% in size
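AlphaScreen luminescence quantifies BAZ2B engagement of H3K14Ac peptide; the protein and biotinylated peptide are both at 50 nM final, buffer PBS pH 7.4 with 0.01% Tween-20, all steps at room temperature.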
G9a inh – G9a (human) methyltransferase inhibition. Q96KQ7. G9a H3K9 monomethylation, AlphaScreen, 2 h. Potency, µM (doses to about 102 µM), hits mostly inhibitors. 350,000 compounds, 8.8% hits; note: nearly all actives have a fitted effect of over 75% in size
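Compounds were preincubated with 20 nM G9a for 15 min, after which biotinylated H3K9 peptide (500 nM) and SAM (20 uM) started a 2 h room-temperature reaction. Monomethylated product was quantified by antibody-based AlphaScreen chemiluminescence.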
Sfp PPTase inh – inhibitors of Bacillus subtilis Sfp phosphopantetheinyl transferase; Q9F4F7; Biochemical Sfp PPTase activity, qHTS; Potency, µM, hits mostly inhibitors; 310,000 compounds, 3.5% hits; AID 1490;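 note: the enzyme is Sfp with the accession as filed and its product quenches rhodamine fluorescence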
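With Hepes-Na pH 7.6 buffer containing 10 mM MgCl2, Sfp (15 nM) modified BHQ-2-YbbR (12.5 uM) using rhodamine-CoA (5 uM). Two reads 30 minutes apart at 525/598 nm yielded each well's rate.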
A number is an active result; - = inactive; ? = inconclusive; . = no result given; ! = a repeat was not active; [ ] = remark or other dose. Calls come from the whole dose curve; as a rule, active = well fitted curve in the direction sought with a large enough effect; inconclusive = small, poorly fitted or top-dose-only effect, or another doubt; inactive = no such curve, though single readings can be large; an effect the other way counts as inactive or inconclusive.

SMILES | JMJD2A Tudor | HP1b chromo inh | PLK1 PBD inh | BAZ2B inh | G9a inh | Sfp PPTase inh
O=C(CSc1ccccc1F)NCC1(N2CCCCC2)CCCCC1 | - | - | - | - | - | .
Cc1cccc(NC(=O)CN(C)C(=O)C2CCCC2)c1C | - | - | - | - | -[12.7 µM] | .
Cc1ccn2cc(CC(=O)O)nc2c1 | 39.8µM | 70.8µM | - | 56.2µM | 20µM | 56.2µM
Cc1cccc(C)c1NS(=O)(=O)c1ccc2c(c1)[C@H]1C=CC[C@H]1[C@@H](c1ccc(Cl)cc1)N2 | - | - | . | - | 3.5µM | .
C#CCOCCOCCOCCNc1nc(N2CCN(C(=O)[C@H](C)n3cc(CCCN=C(N)N)nn3)CC2)nc(N2CCN(C(=O)[C@H](C)n3cc(CCCN=C(N)N)nn3)CC2)n1 | - | - | - | - | 79.4µM | -
Cc1nc2ccc(Nc3ccncc3)cc2s1 | - | - | - | - | - | -
Cc1ccc(C)c(OCC(=O)Nc2ccccc2N2CCCC2)c1 | ? | - | - | ? | 40µM | -
Cc1ccc(C(=O)CSC2=C(C#N)C(c3ccco3)C3=C(CC(C)(C)CC3=O)N2)cc1 (centres undefined) | ? | - | - | ? | 40µM | -
Cc1cc(C(=O)CN2C(=O)NC(CC(C)C)C2=O)c(C)n1-c1ccccc1F (centres undefined) | - | - | - | ? | 50µM | -
CC(C)(C)OC(=O)N1CCN(C(=O)c2[nH]cnc2C(=O)NCc2ccccc2)CC1 | - | - | - | - | -[0.501 µM] | .
CCN(C(=O)CN1C(=O)NC2(CCc3ccccc32)C1=O)C1CCCCC1 (centres undefined) | - | - | - | - | 44.7µM | .
CSc1nsc(/C=C/Nc2ccc(F)cc2F)c1C#N | ? | - | - | ? | 32µM | -
CN1CCN(NC(=O)c2cc(-c3cccc(Cl)c3)nc3ccccc23)CC1 | - | - | - | - | ? | -
C=CCN1/C(=C2/SC(=S)N(C)C2=O)Sc2ccccc21 | . | . | . | ? | 40µM | -
C=CCn1cccc(C(=O)Nc2ccc(C)c(C)c2)c1=O | ? | - | 27µM | - | - | -
N#Cc1cccc(NC(=O)CSc2ccc3c4c(cccc24)C(=O)c2ccccc2-3)c1 | - | - | ? | - | ? | -
CC1(C)CC2CC(C)(CN2C(=O)COC(=O)c2ccc(Cl)c(N)c2)C1 (centres undefined) | - | - | - | - | - | -
CCc1ccccc1NC(=O)C(=O)NCCc1sc(-c2cccc(F)c2)nc1C | - | - | . | - | - | .
N#CC1=CN(Cc2ccccc2)C=C(/C=N/Nc2ccccc2)C1 | ? | - | - | - | 3.5µM | -
Cc1cc(NC(=O)CCC(=O)N(c2ccccc2)C(C(=O)NC2CCCC2)c2ccccc2F)no1 (centres undefined) | - | - | - | - | - | -
NC/C=C\C(=O)O | . | . | . | . | 12.6µM! | -
CCCCn1c(N)c(N(CCOC)C(=O)C(C)Oc2ccc(Cl)cc2)c(=O)[nH]c1=O (centres undefined) | - | - | - | - | ? | .
Cc1nc2c(-c3ccccc3)c(C)[nH]n2c(=O)c1Cc1ccc(Br)cc1 | - | - | . | - | - | .
CCc1[nH]c(=S)c(C#N)c2c1CCCC2 | 14.1µM | ? | 26.7µM | - | 3.16µM | ?
COC(=O)c1ccc(OCC2c3cc(OC)c(OC)cc3CCN2C(=O)c2ccc(F)cc2)cc1 (centres undefined) | - | - | . | - | - | .
SMILES | JMJD2A Tudor | HP1b chromo inh | PLK1 PBD inh | BAZ2B inh | G9a inh | Sfp PPTase inh
COC(=O)CNC(=O)C1Nc2ccc(OC(F)(F)F)cc2C2C=CCC12 (centres undefined) | - | - | - | . | . | .
O=C1OC(c2ccccc2)/C(=C(/O)c2ccccc2)C1=O (centres undefined) | 35µM | - | - | - | -[12.7 µM] | -
O=c1/c(=C\c2cccc(O)c2)sc2nc(-c3ccccc3)c(-c3ccccc3)n12 | - | - | - | 5.62µM | ? | -
Cc1cc(C)nc(N2CCCC(C(=O)Nc3cccc(Cl)c3)C2)n1 (centres undefined) | - | - | - | - | - | -
Cc1ccc(-c2noc(C3CCCN(C(=O)c4ccccc4Br)C3)n2)o1 (centres undefined) | - | - | - | - | 25µM | -
CC(C)CNC(=O)CSc1nnc(CN2CCCCCC2=O)n1-c1ccccn1 | - | - | - | . | - | -
O=C(O)c1cc(N2N=C(C(F)(F)F)/C(=C/C=C/c3ccco3)C2=O)ccc1Cl | 1µM | 1.6µM | 0.53µM | 13µM | 2.5µM | 22µM
COC(=O)c1cc2c(-c3ccccc3)c(C)c3ccccn3c-2c1C(=O)OC | 45µM | ? | - | 14µM | 14µM | -
CN1/C(=C\C(=O)Nc2ccc(F)cc2)C(C)(C)c2ccccc21 | - | - | - | ? | 45µM | -
Cc1cc(Cl)ccc1C(=O)C1CCCN(C(=O)c2ccoc2)C1 (centres undefined) | - | - | - | ? | - | -
CCCN(CCC)CCNC(=O)C1CCCN(S(=O)(=O)c2cccc3nsnc23)C1 (centres undefined) | - | - | . | . | - | .
Cc1nc(SCC(=O)c2cccs2)c2oc3ccccc3c2n1 | - | - | - | - | -[12.7 µM] | 79µM
N#CC1=C(N)OC2=C(C(=O)CC(c3ccco3)C2)C1c1ccc(OCc2c(F)cccc2Cl)cc1 (centres undefined) | ? | - | - | 71µM | -[0.501 µM] | -
O=C(Cc1ccccc1)NNC(=S)NC(=O)c1cccnc1 | 25µM | - | - | - | 10µM | ?
CCCS(=O)(=O)NC(=O)C1(C)CCN(C(=O)CSc2ccccc2)C1 (centres undefined) | . | . | - | . | . | .
CCOC(=O)c1cc(-c2ccccc2)n(CC(=O)N(C)c2ccc(OC)cc2)c1C | ? | - | . | ? | - | .
CN1C(=O)C(=O)/C(=C(/O)c2ccc(Br)cc2)C1c1ccc(F)cc1 (centres undefined) | - | - | - | - | 71µM | -
CCN1/C(=C\c2ccc3cc(C)ccc3[n+]2CC)Sc2cc(C)c(C)cc21 | ? | ? | - | . | 20µM | 18µM
CC(C)(C)c1ccc(S(=O)(=O)N(CCCN2CCOCC2)Cc2cccs2)cc1 | 22µM | 16µM | - | 25µM | 14µM | 2.2µM
CC(C)(C)C1CCC2(CC1)CC(=O)c1ccccc1O2 (centres undefined) | - | - | - | - | - | -
Cn1nnc2cc(C(=O)N3CCN(c4ccccn4)CC3)ccc21 | - | - | - | - | 18µM | -
Cc1ccc(C(=O)Nc2nnc(CC(=O)N/N=C/c3ccc(O)c(O)c3)s2)cc1 | ? | - | - | 79µM | -[2.33 µM] | -
COc1ccccc1-c1cc2nc(C)c(CCC(=O)Nc3ccc(Br)c(C)c3)c(C)n2n1 | - | - | . | - | - | .
CCSc1nc2ccccc2n1CC(=O)OC | - | - | - | - | -[12.7 µM] | -
CCOc1c(Cl)cc(CNc2ccc(S(N)(=O)=O)cc2)cc1OC | - | - | - | - | - | -
SMILES | JMJD2A Tudor | HP1b chromo inh | PLK1 PBD inh | BAZ2B inh | G9a inh | Sfp PPTase inh
CCN1C(=O)/C(=C\c2cccs2)C(C(=O)OC)=C1C | 56.2µM | ? | - | 50.1µM | 44.7µM | -
Cc1ccc2[nH]c(=O)c3cc(C(=O)NC(C)C)sc3c2c1 | 31.6µM | - | ? | - | - | -
CCCCS(=O)(=O)/C=C\C=C/S(=O)(=O)CCCC | ? | - | 15µM | - | ? | 11.2µM
COc1ccc(CN2CCNC(=O)C2CC(=O)NCc2cc(C)n(C)n2)c(F)c1 (centres undefined) | - | - | - | - | 25µM | -
COc1cccc(-n2c(C)nc3c(cnn3-c3ccc(C)c(C)c3)c2=O)c1 | - | - | . | . | - | .
O=S(=O)(Nc1ccc(O)c2ccccc12)c1ccc(F)cc1 | 50µM | ? | 27µM | . | . | .
